High-throughput results (PubChem BioAssay)
Shown are actives, neighbours in structure and some others; about 17% of the full set was active somewhere.
ATXN2 expr inh: inhibitors of ATXN2 expression; actives 0.72% (n = 360,000); Potency, µM (doses to about 57 µM), for inactives: at the top dose activity change, negative = inhibition, most hits filed as inhibitors; HEK-293 ATXN2-luciferase reporter, luminescence, 24 h; also: % is scaled to controls: 0 for no effect and ±100 for the full control effect; nearly all actives have a fitted effect of over 55% in size
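ATXN2-luciferase reporter cells (luciferase flanked by upstream and downstream ATXN2 gene portions) were treated 24 h at 37 °C with compounds at up to 57 uM. SteadyGlo luminescence gave expression; GF-AFC fluorescence gave viability.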
TDP1 cell CPT: DT40-hTDP1 cell growth loss with CPT; actives 12% (n = 420,000); Potency, µM (highest dose often 46.2 µM), for the others: top-dose activity change, negative = growth inhibition, actives largely listed as inhibitors; chicken DT40 Tdp1-/-;hTDP1 cells + 20 nM CPT, ATP luminescence, 48 h; also: % is scaled to controls: 0 for no effect and ±100 for the full control effect; nearly all actives have a fitted effect of over 55% in size
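Cell growth measured by CellTiter-Glo luminescence after a minimum 48 h, 37 C compound exposure with 20 nM CPT in Tdp1-knockout DT40 cells stably expressing hTDP1, seeded 400/well; qHTS titration format.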
HepG2 viability: kills HepG2 cells in TGF-b inhibitor counter-screen; HepG2 CAGA-GFP viability, ATP luminescence, 18 h; Potency, µM (series often up to 46.1 µM), for the others: at the highest dose activity change, negative = cytotoxicity, actives largely listed as cytotoxic; actives 0.76% (n = 410,000); AID 588856
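HepG2 CAGA-GFP cells (1000/well, DMEM with 1% FBS) received compound, then TGF-beta at 500 pg/mL final, and were incubated 18 hours at 37 degrees C. Viability was read by CellTiter-Glo luminescence. Media-only wells were set as complete cell-killing and DMSO as no toxicity.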
TGFb inhibitor: TGF-b pathway inhibition. HepG2 CAGA-GFP TGF-b/SMAD3 reporter, GFP fluorescence, 18 h; TGF-beta stimulated, 500 pg/mL final. Potency, µM (series often up to 46.1 µM), inactives show at the top dose activity, negative = inhibition, actives largely listed as inhibitors. actives 1.2% (n = 410,000). AID 588855; also: % is scaled to controls: 0 for no effect and ±100 for the full control effect; nearly all actives have a fitted effect of over 65% in size
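First, reporter cells (HEPG2 CAGA-GFP) rested 2 h at 37 degrees C. Next, compounds were pinned in and TGF-beta added to 500 pg/mL final. After 18 h, GFP was imaged per cell and summed per well.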
TDP1 cell noCPT: qHTS for Inhibitors of human tyrosyl-DNA phosphodiesterase 1 (TDP1): qHTS in cells in absence of CPT; DT40 Tdp1-/- hTDP1 cells, no CPT, ATP luminescence, 48 h; Potency, µM (series often up to 46.2 µM), without a hit: top-dose activity change, negative = growth inhibition, hits mostly inhibitors; actives 15% (n = 420,000); AID 686978, 2013; also: % is scaled to controls: 0 for no effect and ±100 for the full control effect; nearly all actives have a fitted effect of over 55% in size
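Chicken DT40 Tdp1-/- cells stably complemented with human TDP1 were seeded at 400 cells/well with DMSO in place of 20 nM camptothecin. After compound pinning, cells grew at least 48 hr at 37 °C; viability read by CellTiter-Glo luminescence.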
S2 tox: reduces viability in counter-screen for ATXN expression inhibitors | S2 cells (HEK-293 line with an ATXN2-luciferase reporter) viability, CellTiter-Fluor protease fluorescence, 24 h | actives 0.49% (n = 400,000) | Potency, µM (titrated, usually from 56.7 µM), most hits filed as cytotoxic; also: nearly all actives have a fitted effect of over 40% in size
An asterisk follows results filed as active; i = inactive; ? = inconclusive; nt = no result given. Calls follow the shape of the dose curve; as a rule, active = well fitted curve in the direction sought with a large enough effect; inconclusive = small, poorly fitted or top-dose-only effect, or another doubt; inactive = no such curve, though single readings can be large; an effect the other way counts as inactive or inconclusive. Potency is read from the fitted curve at half-maximal effect.

SMILES | ATXN2 expr inh | TDP1 cell CPT | HepG2 viability | TGFb inhibitor | TDP1 cell noCPT | S2 tox
Cc1c(C(=O)NCc2ccc(C(C)C)cc2)sc(=O)n1Cc1ccc(S(=O)(=O)N(C)C)cc1 | -21.6% | 13µM* | -10.7% | 0.6% | 9.2µM* | i
CC1(C)CC(N2CCCC2)=CC(=[N+]2CCCC2)C1 | -29.1% | 0.411µM* | -31.5% | ? | 0.291µM* | i
CC(C)Cn1c(SCC(=O)N(C)c2c(N)n(Cc3ccccc3)c(=O)[nH]c2=O)nc2ccccc21 | 2.6% | 4.9% | 3.3% | 6.0% | 1.2% | i
Cc1ccc2nc(-c3ccncc3)cc(-c3ccccc3)c2c1 | -16.3% | ? | -47.1% | 3.9% | ? | i
O=C(Cn1nc(CNc2ccc(Br)cc2)[n+]2c1CCCCC2)c1ccc([N+](=O)[O-])cc1 | -33.9% | 6.51µM* | 0.9% | -22.2% | 11.6µM* | i
COc1cccc(-c2nc(Cn3c(=O)cc(C)c4c(C)nn(-c5ccccc5)c43)c(C)o2)c1OC | 12.5% | 7.9% | 14.7% | -3.0% | 9.8% | i
CC(=O)Nc1ccc(Cl)c(C(N)=O)c1 | 8.5% | -21.3% | -6.9% | ? | 1.7% | i
COC(=O)c1ccccc1NC(=O)c1cc(-c2ccc(Cl)cc2)on1 | 10.1% | -15.5% | -0.5% | -20.6% | -1.0% | i
CC(NCCCOc1cccc2ccccc12)c1ccccc1 (stereo unspecified) | nt | ? | 20µM* | ? | 18.4µM* | ?
CCC(C)c1ccc(OCC(=O)Nc2cccc3ccc(C)nc23)cc1 (stereo unspecified) | -7.8% | ? | -94.9% | 0.0% | -25.5% | i
O=C(Cn1c(=O)n(-c2ccccc2)c(=O)c2c3c(sc21)CCC3)c1ccc(Br)cc1 | -7.7% | -20.2% | 6.9% | 8.7% | ? | i
CCOC(=O)c1nnc(-c2ccccc2)nc1Sc1c(Cl)cccc1Cl | ? | 20.6µM* | -115.3% | 10µM* | 16.4µM* | ?
COc1ccc(OC)c2sc(N(CCCN(C)C)C(=O)CCS(=O)(=O)c3ccccc3)nc12 | ? | 1.46µM* | -96.1% | ? | 0.651µM* | nt
O=C(N/N=C/C(Cl)=C\c1ccccc1)c1cnccn1 | 5.6% | 18.4µM* | -5.4% | -4.8% | 20.6µM* | i
CCCn1nc([N+](=O)[O-])c(C(C#N)c2nc3ccccc3s2)c(Cl)c1=O (stereo unspecified) | -0.6% | 18.4µM* | 11.2µM* | ? | 16.4µM* | i
Cc1cc(C)c(C(=O)C(C)OC(=O)c2ccccn2)cc1C (stereo unspecified) | -6.2% | -0.1% | 2.4% | -15.6% | 5.4% | i
Cc1ccc(C(C)(C)C)c(OCCOCCN2CCCC2)c1 | -17.3% | 14.6µM* | 5.7% | 4.7% | ? | ?
c1ccc(N/N=C(\Cc2nc3ccccc3[nH]2)c2ccccc2)cc1 | 47.0% | ? | -7.9% | -45.7% | ? | i
Clc1ccc(/C=N/N2CCN(Cc3ccccc3Cl)CC2)cc1 | 5.5% | -0.6% | -32.7% | -28.1% | ? | i
CCCCN(CCCC)CCNC(=O)c1cn(CC)c2ccc(S(=O)(=O)N3CCc4ccccc4C3)cc2c1=O | -14.9% | 20.6µM* | -31.5% | ? | 23.1µM* | ?
CC1=Nc2cccc3cccc(c23)N1 | -28.6% | ? | -15.3% | -5.2% | 23.1µM* | i
Cc1ccc(S(=O)(=O)N2CCN(C(=O)C3CCN(c4ncnc5sc(C)c(C)c45)CC3)CC2)c(C)c1 | nt | 8.2µM* | 3.5% | -6.6% | 3.66µM* | i
